Laboratory results reported in PubChem BioAssay AID2284367 (EPA ToxCast).
Some compounds were tested as several samples or in several runs, with calls that do not always agree. Activity calls are given as the source filed them. The calls were made as follows: active = hit-call score of the fitted dose curve at least 0.9, where 1 is the maximum; inactive = score below 0.9.

These compounds were tested against human Peroxisome Proliferator-activated Receptor alpha (PPARa) Agonism, conducted at France lab site, PPARA (gene 5465) (UniProt Q07869) (assay: ERF_FR_NR_COA_hPPARA: Eurofins (ERF) Nuclear Receptor (NR) Functional Coactivator Assay for human Peroxisome Proliferator-activated Receptor alpha (PPARa) Agonism, conducted at France lab site).
Sequence of human Peroxisome Proliferator-activated Receptor alpha (PPARa) Agonism, conducted at France lab site, PPARA (gene 5465) (Q07869 whole entry, looked up): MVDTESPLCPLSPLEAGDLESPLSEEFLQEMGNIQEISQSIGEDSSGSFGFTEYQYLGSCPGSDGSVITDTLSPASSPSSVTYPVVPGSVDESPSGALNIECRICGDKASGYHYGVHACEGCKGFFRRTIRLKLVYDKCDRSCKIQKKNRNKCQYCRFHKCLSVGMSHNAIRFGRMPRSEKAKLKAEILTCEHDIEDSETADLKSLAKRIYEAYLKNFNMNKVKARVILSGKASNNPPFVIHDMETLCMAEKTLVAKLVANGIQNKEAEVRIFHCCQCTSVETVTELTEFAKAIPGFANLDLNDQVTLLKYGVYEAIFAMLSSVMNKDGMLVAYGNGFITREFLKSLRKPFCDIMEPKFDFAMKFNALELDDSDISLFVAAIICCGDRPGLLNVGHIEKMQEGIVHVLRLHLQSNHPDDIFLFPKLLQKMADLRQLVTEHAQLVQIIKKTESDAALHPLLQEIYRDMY
Experimental: ERF_FR_NR_COA_hPPARA is a biochemical, single-readout assay that uses extracted gene-proteins in a cell-free assay. Measurements were taken 2 hours after chemical dosing in a 384-well plate. See PPARalpha Human NHR Functional Agonist Coactivator Assay, Cerep.ERF_FR_NR_COA_hPPARA is an assay component calculated from the ERF_FR_NR_COA_hPPARA assay. It is designed to measure FRET using a type of binding reporter as detected by fluorescence intensity of GW7647 with fluorimetry technology.Data from the assay component ERF_FR_NR_COA_hPPARA was analyzed at the assay endpoint, ERF_FR_NR_COA_hPPARA, in the positive analysis fitting direction relative to DMSO as the negative control and baseline of activity. Using a type of binding reporter, gain-of-signal activity can be used to understand changes in binding as they relate to gene PPARA. To generalize the intended target to other relatable targets, this assay endpoint is annotated to the nuclear receptor intended target family, where the subfamily is non-steroidal.
Human cells are incubated for 3 hours at room temprature with GW7647 as control activator. Test Sample Requirements: Minimum for 1) Screen: 75 ul of 10 mM stock or 1 mg (pre-weighed) powder (assuming FW =<500 and purity 100%).
With O=C(O)C(F)(F)C(F)(F)C(F)(F)C(F)(F)C(F)(F)C(F)(F)C(F)(F)F the AC50 was 3.17 µM (active) and the outcome was “inactive”. With O=C(O)C(F)(F)OC(F)(F)C(F)(F)OC(F)(F)F the outcome was “inactive”. In the case of CN(CCOc1ccc(CC2SC(=O)NC2=O)cc1)c1ccccn1 (stereo not drawn), the outcome is reported as “inactive”. O=C(Cl)C(F)(F)C(F)(F)C(F)(F)C(F)(F)C(F)(F)C(F)(F)F was tested, and the outcome was “inactive”. O=C(O)C(F)(F)C(F)(F)C(F)(F)C(F)(F)C(F)(F)C(F)(F)F was tested, and the outcome was “inactive”. In the case of O=S(=O)(O)C(F)(F)C(F)(F)C(F)(F)C(F)(F)C(F)(F)C(F)(F)C(F)(F)C(F)(F)F, the outcome is reported as “inactive”. For O=C(O)C(F)(F)C(F)(F)C(F)(F)C(F)(F)C(F)(F)C(F)(F)C(F)F, the outcome was “inactive”. O=C(O)CCC(F)(F)C(F)(F)C(F)(F)F was tested, and the outcome was “inactive”. For O=C(O)C(F)(F)C(F)(F)C(F)(F)C(F)(F)C(F)(F)C(F)(F)C(F)(F)C(F)(F)Cl, the outcome was “inactive”. O=C(CC(=O)C(F)(F)C(F)(F)C(F)(F)F)c1cccs1 was tested, and the outcome was “inactive”. With O=S(=O)(O)C(F)(F)C(F)(F)C(F)(F)C(F)(F)C(F)(F)C(F)(F)F the outcome was “inactive”. In the case of CC(C)(Oc1ccc(C(=O)c2ccc(Cl)cc2)cc1)C(=O)O, the outcome is reported as “inactive”.
